# Shown are actives, neighbours in structure and some others; about 2.5% of the full set was active somewhere.
# PAX8 inh HTS – inhibitors of PAX8-driven TPO luciferase reporter, primary screen, RMG-I cells, single concentration; SteadyGlo, 24 h; inhibition, % at 12.6 µM; 360,000 compounds, 1.2% hits;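 active means mean replicate inhibition at least 60% with every replicate also reaching 60%; inconclusive means only one of the two criteria is met; inactive means mean below 60% and not all replicates reaching 60%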;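 further: luciferase light reporting Pax8 driven TPO promoter activity; plate controls were median of neutral control wells for no effect and mitoxantrone controls for full effect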
# HIV Env fusion – inhibitors of HIV-1 Env-driven cell-cell fusion, primary screen, HeLa-JRFL effector, CEM21 target cells, luciferase. inhibition, % at 12.3 µM. 360,000 compounds, 1.1% hits;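 active means mean replicate inhibition score of at least 50 and every replicate individually at or above 50; inconclusive means only one of the two criteria met; inactive means mean below 50 and not all replicates reaching 50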;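 further: 0% = plate neutral controls and 100% = maraviroc near 300 nM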
# CFTR F508del cor – F508del CFTR correction, initial screen, CFBE line, single point. CFBE cells, YFP halide quenching; stimulated with forskolin plus potentiator P3; % fluorescence drop versus neutral controls. activity (quench increase), % at 7.58 µM. 350,000 compounds, 0.36% hits;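 active means mean added fluorescence quench of at least 8% versus neutral control, with both replicates also reaching 8%; inconclusive means only one of the mean or replicate conditions met; inactive means mean below 8% and not both replicates reaching 8%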;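 further: cells transiently co-express mutant CFTR-F508del with the halide-sensitive YFP; corrector assay measuring rescue of mutant channel to the surface after 24 h compound exposure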
# EWS-Fli block – EWS/Fli-driven NR0B1 reporter inhibitors, primary screen, A673 cells, NR0B1 luciferase, luminescence, MLPCN library. inhibition, % at 12.6 µM. 350,000 compounds, 0.67% hits. viability-normalised;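 active means mean inhibition of at least 50% after viability correction, with every replicate also passing that limit; inconclusive means mean reaches 50% but only one of two replicates passes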;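 further: firefly luciferase signal divided by Alamar Blue viability fluorescence both relative to DMSO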
# FXN GAA850 act – FXN promoter activators, primary screen, cell-based, luciferase luminescence, HEK293 lucGAA850. activation, % at 6 µM. HEK293 lucGAA850 FXN promoter luciferase reporter, 24 h; percent of 10 µM SAHA response. 360,000 compounds, 0.56% hits;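 active means activation above the average of all compounds screened plus 3 SD, cutoff fixed separately per campaign, cut at about 7.5% in these data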;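 further: 0% = DMSO wells and 100% = 10 µM SAHA wells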
# The depositor's hits bear a star; ? = inconclusive; . = no result shown; ! = a repeat was not active; [ ] = another dose, or the depositor's remark.
SMILES,PAX8 inh HTS,HIV Env fusion,CFTR F508del cor,EWS-Fli block,FXN GAA850 act
CC(C)(C)NC(=O)C1C(c2ccc(C(F)(F)F)cc2)=Nc2ccccc2N1C(=O)c1cccc(C(F)(F)F)c1 (centres undefined),16.3,66.7*,-1.8,17.0,.
CCC(=O)Nc1nc2ccccc2n1CCN1CCOCC1,.,.,.,.,-1.3
Cn1c(=O)c2cc(NC(=O)Cc3cccc4ccccc34)ccc2n1-c1ccccc1,21.7,-42.1,0.7,33.0,-6.5
Cc1noc(C)c1S(=O)(=O)Nc1ccc2c(c1)C(=O)N([C@H](C)CO)C[C@@H](C)[C@@H](CN(C)Cc1ccc(C(F)(F)F)cc1)OCCCC[C@H](C)O2,85.6*,24.9[16.7 µM],3.0,.,.
O=C(NCc1ccc(F)cc1F)[C@@H]1CCCN1C(=O)[C@@H]1CCCN1,79.7*,21.6,0.5,4.7,.
Cc1ccc(S(=O)(=O)Nc2ccc3c(c2)CC(=O)N([C@H](C)CO)C[C@H](C)[C@H](CN(C)S(=O)(=O)c2ccc(C)cc2)O3)cc1,6.7,89.6*[16.7 µM],1.6,0.7,.
CSC1SCC2C(=O)N(C)C(C(C)C)C(=O)OCC(NC(=O)c3cnc4ccccc4n3)C(=O)NC(C)C(=O)N(C)C1C(=O)N(C)C(C(C)C)C(=O)OCC(NC(=O)c1cnc3ccccc3n1)C(=O)NC(C)C(=O)N2C (centres undefined),96.8*,84.2*,-3.4,16.2,-14.9
CC1=CC(=O)N(c2cccc(C(F)(F)F)c2)C1c1ccc(Cl)cc1 (centres undefined),.,65.8*,.,.,2.5
CCCC(=O)N1CCC2(CC1)CN(Cc1cccnc1)[C@@H](CO)c1[nH]c3cc(OC)ccc3c12,.,.,0.3,-15.5,.
CN(C)CCN(C(=O)/C=C/c1cccs1)c1nc2c(F)cc(F)cc2s1,96.6*,-2.7,.,.,-0.8
C[C@@H]1CCCCO[C@H](CN(C)C(=O)Cc2ccccc2)[C@@H](C)CN([C@@H](C)CO)C(=O)c2cc(NC(=O)Nc3ccc(C(F)(F)F)cc3)ccc2O1,78.6*,62.5*[16.7 µM],1.3,-6.8,.
COc1cccc(-c2ccc3c(c2)[C@H]2[C@H](CCN2C(=O)C2CCCC2)[C@@H](CO)N3)c1,.,.,0.8,4.2,.
O=C(CCN1CCCCC1)N[C@H]1CC[C@@H](CCNS(=O)(=O)c2ccccc2)O[C@H]1CO,-3.9,6.0[16.7 µM],0.8,-3.8,.
COC(=O)[C@]12CCCCC=C1N(Cc1ccccc1)C(=O)[C@H](CC(=O)NCc1ccc(OC)c(OC)c1)C2,-1.8,-22.3,0.4,-8.2,.
CN(C)c1ccc(N=Nc2ccccc2C(=O)OCC(=O)N2CCCC2)cc1,-43.9,11.0,.,.,4.0
Cc1ccn2cc(-c3cc4ccccc4oc3=O)nc2c1,-98.2,12.2,-2.1,67.5*,0.1
CC[C@@]12C(=O)N(c3ccccc3)C(=O)N1[C@H](c1cccc(C)c1)[C@@H]1C(=O)N(Cc3ccccc3)C(=O)[C@@H]12,5.1,88.4*,1.3,-3.5,1.6
CN1C(=O)c2cc(NC(=O)C3CCOCC3)ccc2OC[C@@H]2O[C@H](CC(=O)NCCc3ccncc3)CC[C@@H]21,-11.1,6.3[16.7 µM],.,2.3,.
O=S(=O)(c1ccc(F)cc1)N1CC[C@@H]2[C@H](CO)Nc3ccc(C#CC4CCCCC4)cc3[C@@H]21,17.0,.,0.4,.,.
COc1ccc2c(c1)C(c1cccs1)=NNC(c1ccncc1)=N2,24.1,46.6,-0.1,-7.6,9.4*
CN1c2ccc(Br)cc2[C@@H]2[C@@H](CCN2S(=O)(=O)c2cccc(F)c2)[C@H]1CO,-0.7,.,2.5,-7.2,.
Cc1ccc(-c2[nH]c3ccccc3c2SCCNC(=O)c2ccc(S(=O)(=O)N3CCOCC3)cc2)cc1,61.6*,40.9,3.8,33.2,0.6
O=S(=O)(Cc1ccccc1)NCC[C@H]1CC[C@H](NS(=O)(=O)c2ccccc2)[C@@H](CO)O1,-5.7,-12.2[16.7 µM],1.4,7.7,.
COc1cccc(-c2ccc(C3[C@@H]4CN(C(=O)c5cnccn5)C[C@H]3N4)cc2)c1 (some centres undefined),-21.3,.,-4.7,52.2*!,.
Cc1ccc(S(=O)(=O)N(C)C[C@@H]2Oc3ccc(NC(=O)Nc4ccc(F)cc4)cc3CC(=O)N([C@@H](C)CO)C[C@@H]2C)cc1,-36.5,4.1[16.7 µM],-1.2,-2.3,.
SMILES,PAX8 inh HTS,HIV Env fusion,CFTR F508del cor,EWS-Fli block,FXN GAA850 act
CCNC(=O)C[C@H]1CC[C@@H]2[C@@H](COc3ccc(NC(=O)Nc4ccccc4Cl)cc3C(=O)N2C)O1,12.3,.,-0.4,-2.4,.
C=CCN1C(=O)[C@]2(O[C@H](CCn3cc(CCO)nn3)[C@@H]([Si](C)(C)c3ccc(OC)cc3)[C@@H]2C)c2cc(N3C(=O)c4cccc5cccc3c45)ccc21,97.4*,69.5*[16.7 µM],-1.4,35.7,.
COc1ccc(C#Cc2ccc3c(c2)O[C@@H](CN(C)C(=O)c2ccccn2)[C@H](C)CN([C@@H](C)CO)S3(=O)=O)cc1,65.5*,19.1[16.7 µM],1.8,3.3,.
Cc1ccc(/C=C2\SC(=S)N(CCCC(=O)Nc3ccc(O)cc3)C2=O)cc1,42.2,63.6*,-1.7,43.8,-15.8
COc1ccc(CN(C)C[C@H]2OCCCC[C@H](C)Oc3ccc(NS(=O)(=O)c4cccs4)cc3C(=O)N([C@@H](C)CO)C[C@@H]2C)cc1,-13.2,15.8[16.7 µM],1.2,5.4,.
CCN(CC)CCn1nc2c3c(cccc3c1=O)-c1ccccc1-2,?,-234.3,17.7*,9.2,5.0
CCn1cc(C(=O)NCc2ccco2)c(=O)c2cc(S(=O)(=O)N3CC(C)CC(C)C3)ccc21 (centres undefined),63.3*,38.4,.,.,0.8
COC(=O)c1ccc2nc(NC(=O)CSCC(=O)OCC(=O)c3ccccc3)sc2c1,-7.4,14.6,0.5,-18.5,-1.1
C[C@@H]1CCCCO[C@@H](CN(C)S(=O)(=O)c2ccccc2)[C@H](C)CN([C@H](C)CO)C(=O)c2cc(NC(=O)Nc3ccc(F)cc3)ccc2O1,73.2*,35.3[16.7 µM],1.0,15.5,.
CC(C)c1cn(CC[C@H]2CC[C@H](NS(=O)(=O)Cc3ccccc3)[C@@H](CO)O2)nn1,3.0,9.3[16.7 µM],2.9,8.9,.
COc1ccc(S(=O)(=O)Nc2ccc3c(c2)C(=O)N([C@@H](C)CO)C[C@@H](C)[C@@H](CN(C)C(=O)Nc2ccc(C(F)(F)F)cc2)OCCCC[C@H](C)O3)cc1,9.3,-10.1[16.7 µM],1.5,2.4,.
O=C(Nc1cccc(C(F)(F)F)c1)Nc1ccc(N2CCCC2)c(S(=O)(=O)Nc2ccccc2Cl)c1,89.6*,?,.,.,-7.4
CCNC(=O)[C@@H]1[C@@H](CO)[C@@H]2Cn3c(ccc(-c4cccc(OC)c4)c3=O)[C@@H]2N1C(=O)NC(C)C,-9.4,.,-1.5,3.2,.
O=C1C(Cl)=C(Nc2ccc(O)cc2)C(=O)c2ccccc21,48.5,-27.2,-9.8,57.3*,-3.0
CC(C)[C@H](N)C(=O)N[C@H]1CCC2C3CC=C4C[C@@H](O)CC[C@]4(C)C3CC[C@@]21C (some centres undefined),29.1,.,0.1,53.2*,-0.9
Cn1ccnc1C(O)c1ccccc1 (centres undefined),-3.4,-17.9,-0.1,-0.4,-0.1
Cc1cc(C)cc(OCC(=O)OCc2cc([N+](=O)[O-])cc3c2OCOC3)c1,-18.1,.,-0.8,-0.4,-1.2
COc1ccc(S(=O)(=O)NCc2ccccn2)cc1NC(=O)c1ccc(Cl)cc1,29.0,6.5,2.5,8.1,-2.4
